From PubChem BioAssay (NCATS) come the findings set out here.

Inconclusive results are not listed. Where a call stands in place of a potency, no number is given. Active and inactive are the calls of the source. Calls follow the shape of the dose curve; as a rule, active = well fitted inhibition curve with a large enough effect; inconclusive = small, poorly fitted or top-dose-only effect; inactive = no such curve, though single readings can be large or run the other way.

The nature of this assay: Primary qHTS for small molecule stabilizers of the endoplasmic reticulum resident proteome: Secreted ER Calcium Modulated Protein (SERCaMP) assay (AID 1508630). The following applies: SH-SY5Y GLuc-SERCaMP (Gaussia luciferase released on ER calcium loss) secretion, thapsigargin, luminescence; series mostly up to 38.4 µM. Summed up:
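The SH-SY5Y reporter protocol was run at 3 concentrations up to 38.3 uM (primary) or 11 concentrations (follow-up): 16 h compound, 100 nM thapsigargin for 4 h, then extracellular luciferase luminescence.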
Background: In qHTS, concentration-response curves come from the screen itself.
With `Oc1c(Cl)cc(Cl)c(Cl)c1Cc1c(O)c(Cl)cc(Cl)c1Cl`, the Potency entry was “inactive”.
Then `CC(C)=CCOc1ccc(/C=C/C(=O)c2ccc(OCC=C(C)C)cc2OCC(=O)O)cc1`, with “inactive”.
As to `CCCCN1C[C@H](O)[C@@H](O)[C@H](O)[C@H]1CO`, the Potency entry was “inactive”.
For `C[N+]1(CC2COC(c3ccccc3)(C3CCCCC3)O2)CCCCC1` (stereo unspecified), the Potency entry is “inactive”.
For `CC(C)CCCC(C)N` (stereo unspecified), the Potency result was “inactive”.
As for `O=C(O)C(Cc1cc(I)c(O)c(I)c1)c1ccccc1` (stereo unspecified), the Potency result is “inactive”.
`CC(=O)Nc1ncc([N+](=O)[O-])s1`: the Potency result is “inactive”.
Consider `CCNC(=O)/C=C/c1cccc(Br)c1`, for which the Potency entry was “inactive”.
In the case of `Cc1cc(NS(=O)(=O)c2ccc(N)cc2)nc(C)n1`, the Potency entry is “inactive”.
Consider `CN1CCN(c2cc3c(cc2F)c(=O)c(C(=O)O)cn3-c2ccc(F)cc2)CC1`, for which the Potency result is “inactive”.
Then `C[C@H]1[C@H]2CC[C@H]3[C@@H]4CC=C5C[C@@H](N(C)C)CC[C@]5(C)[C@H]4CC[C@]23CN1C`, with “inactive”.
For the compound `CCc1oc2ccccc2c1C(=O)c1cc(I)c(O)c(I)c1`, the Potency result was “inactive”.
Regarding `CC(=O)OCC1=C(C(=O)O)N2C(=O)[C@@H](NC(=O)CSc3ccncc3)[C@H]2SC1`, the Potency entry was “inactive”.
Consider `Cc1nc(-c2ccc(Cl)cc2)oc1COC(C)(C)C(=O)O`, for which the Potency entry is “inactive”.
In the case of `OC[C@H]1O[C@@H]2O[C@H]3[C@H](O)[C@@H](O)[C@@H](O[C@H]4[C@H](O)[C@@H](O)[C@@H](O[C@H]5[C@H](O)[C@@H](O)[C@@H](O[C@H]6[C@H](O)[C@@H](O)[C@@H](O[C@H]7[C@H](O)[C@@H](O)[C@@H](O[C@H]8[C@H](O)[C@@H](O)[C@@H](O[C@H]1[C@H](O)[C@H]2O)O[C@@H]8CO)O[C@@H]7CO)O[C@@H]6CO)O[C@@H]5CO)O[C@@H]4CO)O[C@@H]3CO`, the Potency result was “inactive”.
`CC(=O)O[C@H]1C[C@@H]2CC[C@@H]3[C@H](CC[C@@]4(C)[C@H]3C[C@H]([N+]3(C)CCCCC3)[C@@H]4OC(C)=O)[C@@]2(C)C[C@@H]1N1CCCCC1`: the Potency result is “inactive”.
The result for `CN(C)CCOC(=O)C(c1ccccc1)C1(O)CCCC1` (stereo unspecified) reads “inactive”; that for `CCNC(=O)NCc1cccc(Cl)c1`, “inactive”.
Regarding `C#C[C@]1(OC(C)=O)CC[C@H]2[C@@H]3CCC4=C/C(=N/O)CC[C@@H]4[C@H]3CC[C@@]21CC`, the Potency entry was “inactive”.
Regarding `OC[C@H]1O[C@@H](Oc2ccc(O)cc2)[C@H](O)[C@@H](O)[C@@H]1O`, the Potency result was “inactive”.
In the case of `c1ccc(CC2=NCCN2)cc1`, the Potency entry is “inactive”.
Regarding `Cc1cccc(C)c1NC(=O)CN1CCCC1`, the Potency result is “inactive”.
For the compound `O=C(N/N=C/c1ccc([N+](=O)[O-])o1)c1ccc(O)cc1`, the Potency entry is “inactive”.
On to `CN1CCc2cccc3c2[C@H]1Cc1ccc(O)c(O)c1-3`, for which the Potency entry was “inactive”.
In the case of `CCOC(=O)C(C#N)=C(c1ccccc1)c1ccccc1`, the Potency result is “inactive”.
For `C=C1c2cccc(O)c2C(O)=C2C(=O)[C@]3(O)C(O)=C(C(N)=O)C(=O)[C@@H](N(C)C)[C@@H]3[C@@H](O)[C@H]12`, the Potency entry was “inactive”.
